According to PubChem BioAssay (NCATS):
Active and inactive are the calls of the source. Where a call stands in place of a potency, no number is given. Calls come from the whole dose curve; as a rule, active = well fitted curve in the direction sought with a large enough effect; inconclusive = small, poorly fitted or top-dose-only effect, or another doubt; inactive = no such curve, though single readings can be large or run the other way.

What follows are compounds tested against Hexokinase-4 (Homo sapiens) + Glucokinase regulatory protein (Homo sapiens) (UniProt P35557+Q14397) (assay: qHTS assay for inhibitors of recombinant human GCK-GKRP interaction: Diaphorase-coupled assay (AID 743205)). Conditions: G6PDH/diaphorase resorufin fluorescence; series mostly up to 57.5 µM.
Hexokinase-4 (Homo sapiens) + Glucokinase regulatory protein (Homo sapiens), sequence (P35557 whole entry, looked up): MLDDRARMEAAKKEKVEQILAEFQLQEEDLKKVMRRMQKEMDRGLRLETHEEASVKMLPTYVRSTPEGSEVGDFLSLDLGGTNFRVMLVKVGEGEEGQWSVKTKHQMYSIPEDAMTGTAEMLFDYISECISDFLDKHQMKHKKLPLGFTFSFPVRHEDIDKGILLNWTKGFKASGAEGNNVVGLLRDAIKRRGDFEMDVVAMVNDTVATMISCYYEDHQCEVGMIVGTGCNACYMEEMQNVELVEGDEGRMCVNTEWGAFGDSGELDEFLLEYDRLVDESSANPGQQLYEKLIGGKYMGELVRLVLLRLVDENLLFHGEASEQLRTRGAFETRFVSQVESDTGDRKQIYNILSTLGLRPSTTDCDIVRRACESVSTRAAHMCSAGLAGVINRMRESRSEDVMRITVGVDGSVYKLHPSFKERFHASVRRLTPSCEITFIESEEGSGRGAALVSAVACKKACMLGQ
Hexokinase-4 (Homo sapiens) + Glucokinase regulatory protein (Homo sapiens), sequence (Q14397 whole entry, looked up): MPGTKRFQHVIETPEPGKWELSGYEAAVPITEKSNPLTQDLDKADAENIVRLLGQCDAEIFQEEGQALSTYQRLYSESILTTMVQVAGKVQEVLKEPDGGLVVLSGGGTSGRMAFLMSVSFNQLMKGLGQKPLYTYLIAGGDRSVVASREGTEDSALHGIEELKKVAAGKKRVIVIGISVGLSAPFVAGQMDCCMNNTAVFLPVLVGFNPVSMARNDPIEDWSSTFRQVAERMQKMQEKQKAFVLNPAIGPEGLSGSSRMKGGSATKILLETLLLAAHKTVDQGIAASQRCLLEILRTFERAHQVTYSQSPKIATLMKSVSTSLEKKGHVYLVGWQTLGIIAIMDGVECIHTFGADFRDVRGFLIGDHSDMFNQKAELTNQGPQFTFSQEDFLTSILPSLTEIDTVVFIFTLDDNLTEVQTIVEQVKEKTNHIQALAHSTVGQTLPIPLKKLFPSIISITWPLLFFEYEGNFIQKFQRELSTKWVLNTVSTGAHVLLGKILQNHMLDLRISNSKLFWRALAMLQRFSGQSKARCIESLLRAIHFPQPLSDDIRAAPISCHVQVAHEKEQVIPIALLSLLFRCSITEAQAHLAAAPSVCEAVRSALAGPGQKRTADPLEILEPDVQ
Excerpt: Glucokinase (GCK) is a glucose sensor in hepatocytes and pancreatic beta-cells. Hepatic GCK is regulated by glucokinase regulatory protein (GKRP), which is predominantly localized to the liver. GKRP binds to GCK inhibiting its activity in the fasting state while in the presence of glucose the GKRP is displaced. There is an additional layer of regulation by fructose 1-phosphate and fructose 6-phosphate, which inhibit and enhance the GCK-GKRP interaction, respectively. GCK plays a role in glucose homeostasis and there is an interest in the development of strategies to activate GCK to lower blood glucose levels in type 2 diabetes. To date the majority of effort has focused on direct activation of GCK and the assays developed herein look to activate GCK by inhibiting its binding to GKRP. A compound that inhibits the interaction of GCK with GKRP could be important for the treatment of diabetes and can also be used as a tool compound to further elucidate GCK-GKRP biology. To that end, we have developed a sensitive HTS biochemical assay where in GCK activity is coupled to G6PDH and Diaphorase to interrogate the GCK-GKRP interaction. This assay was screened against a small compound library to look for modulators of activity.
2 uL of substrate (columns 1-48) are dispensed into Greiner, black solid-bottom 1536-well assay plates. Compounds (23 nL) are then transferred via Kalypsys pin tool equipped with 1536-pin array (10 nL slotted pins, V&P Scientific, San Diego, CA). The library compounds are in columns 5-48 and columns 1-4 serve as controls with DMSO in columns 1 and 3 and 26 mM 1:1.5 fold serial of gluckokinase activator (GKA-EMD) in column 2 and 26 mM of the glucokinase activator (GKA-EMD) in column 4. Following addition of compound and a 20 minute incubation, 1 uL of enzyme mix (GST-GCK, FLAG-GKRP and diaphorase) is added to columns 1, 2, 4-48 and 1 uL of no enzyme mix (FLAG-GKRP and diaphorase) is added to column 3 and the fluorescent product resorufin generated from resazurin was monitored on a Viewlux (PerkinElmer, Shelton, CT, USA) with excitation at 525 nm and emission at 590 nm in kinetic mode where the plate was read every minute for 30 minutes. The final concentration of reagents in the reaction are 25 mM Hepes pH 7.6, 25 mM KCl, 2 mM MgCl2, 1.4 mM 2-mercaptoethanol, 0.025% BSA, 0.01% Tween-20, 0.15 mM NADP+, 5 mM glucose, 0.4 mM ATP, 4 U/ml G6PDH, 0.1 mM resazurin, 10 nM GST-GCK, 10 nM FLAG-GKRP, diaphorase (0.1 mg/mL). Data are normalized to DMSO-treated control columns with (maximum signal) and without (minimum signal) enzyme.
In the case of `Nc1ncnc2c1nc(Sc1ccc(Cl)cc1)n2[C@H]1OC2COP(=O)(O)O[C@@H]2C1O` (stereo not given in full), the Potency is reported as “inactive”. With `O=C1C2C=CC=CC2=NC(=S)N1CCN1CCC(=C(c2ccc(F)cc2)c2ccc(F)cc2)CC1` (stereo not given) the Potency was “inactive”. In the case of `NCCCNCCCCNCCCN`, the Potency is reported as “inactive”. `CC1=C(C(=O)O)N2C(=O)[C@@H](NC(=O)C(N)C3=CCC=CC3)[C@H]2SC1` (stereo not given in full) was tested, and the Potency was “inactive”. For `O=C(O)C1=CCCN(CCON=C(c2ccccc2)c2ccccc2)C1`, the Potency was “inactive”. In the case of `Cn1cc(C(=O)OCC2CCN(CCNS(C)(=O)=O)CC2)c2ccccc21`, the Potency is reported as “inactive”. `CCN(CC)CCOC(=O)c1cc(Cl)c(N)cc1OC` was tested, and the Potency was “inactive”. With `COc1cccc(OC)c1OCCNCC1CSc2ccccc2O1` (stereo not given) the Potency was “inactive”. With `COC(=O)[C@H](NC(=O)c1cc(-c2ccccc2)nc2ccccc12)c1ccccc1` the Potency was “inactive”. In the case of `CCCCCCC(=O)OC1CC(C)(C)NC(C)(C)C1`, the Potency is reported as “inactive”. In the case of `CCCn1c(=O)c2[nH]c(-c3ccc(S(=O)(=O)O)cc3)nc2n(CCC)c1=O`, the Potency is reported as “inactive”. For `CCCn1c(=O)c2[nH]c(C3CCCC3)nc2n(CCC)c1=O`, the Potency was “inactive”. `C=CCN1CCc2cc(O)c(O)cc2C(c2ccccc2)C1` (stereo not given) was tested, and the Potency was “inactive”. With `O=C(O)[C@H]1NCCC[C@H]1C(=O)O` the Potency was “inactive”. For `O=C(O)c1cc2cc(F)ccc2[nH]1`, the Potency was “inactive”. For `COc1cc(CC(=O)O)ccc1O`, the Potency was “inactive”. For `O=C(O)C1CCNCC1`, the Potency was “inactive”. In the case of `COc1ccc(NC(=O)c2ccc(-c3ccc(-c4noc(C)n4)cc3C)cc2)cc1N1CCN(C)CC1`, the Potency is reported as “inactive”. With `CCCC[C@@]1(C2CCCC2)Cc2cc(OCC(=O)O)c(Cl)c(Cl)c2C1=O` the Potency was “inactive”. With `N=C(N)c1ccc(N)cc1` the Potency was “inactive”. With `Cc1cccc(C(=O)NCN2CCN(c3ccccc3C#N)CC2)c1` the Potency was “inactive”. With `CC1CNCCN1S(=O)(=O)c1cccc2cnccc12` (stereo not given) the Potency was “inactive”. With `COc1ccc(CCn2nnnc2C2(c3ccc(C)cc3)CC2)cc1` the Potency was “inactive”. `N[C@H](C(=O)O)[C@H](O)C(=O)O` was tested, and the Potency was “inactive”. For `NC(N)=NC(N)=Nc1ccccc1`, the Potency was “inactive”. `[Li+]` was tested, and the Potency was “inactive”. With `S=C(S)N1CCCC1` the Potency was “inactive”. In the case of `O=C(c1ccc2c(c1)OCCO2)N1CCCCC1`, the Potency is reported as “inactive”. In the case of `NC(=O)CNCCC(c1ccccc1)c1ccccc1`, the Potency is reported as “inactive”. For `Nc1ncnc2c1ncn2C1CCCC1`, the Potency was “inactive”. In the case of `O=C(O)/C=C/c1ccc(O)c(O)c1`, the Potency is reported as “inactive”. `C=C(C)C1CC=C(C(=O)O)CC1` (stereo not given) was tested, and the Potency was “inactive”. In the case of `NC1(C(=O)O)CCc2cc(C(=O)O)ccc21` (stereo not given), the Potency is reported as “inactive”. `CC(C)Cn1c(=O)n(C)c(=O)c2[nH]cnc21` was tested, and the Potency was “inactive”. With `O=c1ccc2c(OCCCCc3ccccc3)c3ccoc3cc2o1` the Potency was “inactive”. `COc1cc([C@@H]2c3cc4c(cc3[C@H](O)C3COC(=O)[C@@H]32)OCO4)cc(OC)c1OC` (stereo not given in full) was tested, and the Potency was “inactive”. With `CC[N+](CC)(CC)CC(=O)Nc1c(C)cccc1C` the Potency was “inactive”. In the case of `Cc1ccccc1/C=C/C1=NCCN1`, the Potency is reported as “inactive”. In the case of `CC(N)=O`, the Potency is reported as “inactive”. `N=S(=O)(O)Cc1noc2ccccc12` was tested, and the Potency was “inactive”.
